The results in this text go back to paper PMC5540273 (PLoS ONE, 2017).
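Also: KINOMEscan kinase panel screen.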

The assay deals with CSK. The settings on record: concentration: 1 μM, replicates: in singlicate; n = 1.
In the case of `CC(=O)N1CCN(c2ccc(Nc3nccc(-c4sc(C(C)C)nc4-c4cccc(NS(=O)(=O)c5cccc(Cl)c5)c4)n3)cn2)CC1` [GSK1660437], the “%Inh” value is on record as 95.4%.
The same measure for `Cl.Cl.NCC(C(=O)Nc1cc(Br)c(-c2ccnc3[nH]ccc23)s1)c1ccccc1` (stereo not shown) [GSK1269851]: 0%; for `CC(C)(C)c1ccc2nccc(Nc3cccc(O)c3)c2c1` [GW856795]: 0%; for `NCCCC(NC(=O)c1cc(Br)c(-c2ccnc3[nH]ccc23)s1)c1ccccc1.O=C(O)C(F)(F)F.O=C(O)C(F)(F)F` (stereo not shown) [GSK1287544]: 0%.
For the compound `Cl.c1ccc(-c2ccc3c(Nc4ccc5[nH]ncc5c4)ccnc3c2)nc1` [GW440137], the “%Inh” value was determined as 0%.
The same measure for `c1ccc(Oc2ccc(Nc3ccnc4cc(-c5ccc(CNCCN6CCOCC6)o5)ccc34)cc2)nc1` [GW567145]: 77%; for `O=C(Nc1cccc(Oc2ccc3nc(NC(=O)C4CC4)cn3n2)c1)c1ccccc1C(F)(F)F`: 11%.
For the compound `CC(C)c1nc(-c2cccc(NS(=O)(=O)c3c(F)cccc3F)c2F)c(-c2ccnc(Nc3ccc(N4CCOCC4)nc3)n2)s1` [GSK2008607], the “%Inh” value came out at 98%.
The same measure for `Nc1ncc(-c2cccnc2)c2scc(-c3ccc4c(c3)CCN4C(=O)Cc3ccccc3)c12` [GSK683281]: 23%.
Under `Cn1cc(-c2ccc3c(c2)CCN3C(=O)Cc2cccc(F)c2)c2c(N)ncnc21` [GSK2603358] stands 14%; under `Cl.NC(=O)c1cccc(Nc2nccc(Nc3ccc(Oc4c(Cl)cccc4Cl)c(Cl)c3)n2)c1` [GW659009], 0%.
As to `COCCOCCOc1cc2ncc3c4ccc(C#N)cc4[nH]c3c2cc1OC`, the “%Inh” value is 10%.
Under `COc1cccc(-c2ccc3c(NC(=O)C4CC4)n[nH]c3n2)c1` [SB-710903] stands 0%.
The same measure for `Nc1ncc(-c2ccc3nccc(-c4ccncc4)c3c2)cc1S(=O)(=O)N1CCOCC1` [GSK1627798]: 0%.
The same measure for `Cc1ccc(C(=O)N2CC[C@@H](O)C2)cc1-n1c(C)cc(OCc2ccc(F)cc2F)c(Br)c1=O`: 0%; for `O=C(O)C(F)(F)F.O=C(O)C(F)(F)F.O=c1[nH]ccc2nc(N[C@@H]3CCCNC3)nc(Nc3ccc(S(=O)(=O)N4CCOCC4)cc3)c12` [GSK2177277]: 51%.
As to `COc1cc(Nc2nccc(-c3c(-c4cccc(NC(=O)c5c(F)cccc5F)c4)nn4ncccc34)n2)cc(OC)c1OC` [GSK327238], the “%Inh” value is recorded as 98.1%.
Regarding `COc1cccc(C2=C(Nc3ccc(Cl)c(C(=O)O)c3)C(=O)NC2=O)c1` [SB-390769], the “%Inh” value worked out at 0%.
Turning to `Cc1ccc(C(=O)Nc2ccc(Nc3ccnc4cc(-c5nccs5)ccc34)cc2O)cc1.Cl` [GW494702], the “%Inh” value worked out at 30%.
With `CCn1c(-c2nonc2N)nc2c(C#CC(C)(C)O)nc(OC[C@H](N)c3ccccc3)cc21` [GSK943949], the “%Inh” value was 0%.
`COC(=O)Nc1nc2cc(Oc3ccc(NC(=O)Nc4cc(C(F)(F)F)ccc4F)cn3)ccc2[nH]1.Cl.Cl` [GW681170]: the “%Inh” value is listed as 0%.
The same measure for `Cl.Cl.NCC(NCc1ccc(-c2ccnc3[nH]ccc23)s1)c1ccccc1` (stereo not shown) [GSK1321565]: 0%; for `O=c1[nH]cc(-c2ccc(N3CCOCC3)cc2)c2sc(-c3cn[nH]c3)cc12` [GSK2276055]: 7%; for `c1ccc(-c2cnc3nccnn23)cc1` [AH20685]: 0%.
The same measure for `COc1cc(Nc2nccc(-c3c(-c4cccc(NC(=O)c5c(F)cccc5F)c4)nn4ccccc34)n2)cc(OC)c1OC` [GSK323521]: 1%.
